TSHR antagonist – blocks TSH signaling through the human TSH receptor; 330,000 compounds, 0.2% hits; TSHR-expressing cells, TSH-stimulated cAMP HTRF, 2 h; hits give low values; activity change, negative = inhibition, % at 11.5 µM; AID 504810; P16473;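 active means activity change below a set negative limit, meaning inhibition stronger than a set level, cut at about -70% in these data; inconclusive means activity change between two set negative limits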; further: on the % scale 0 is the no-effect control and ±100 the full control effect
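Competitive HTRF cAMP read-out (cryptate anti-cAMP antibody, cAMP-d2; 30 min, room temperature) in freshly harvested TSHR cells. Compounds added before TSH at EC80 (4nM final), followed by 2 hours' incubation at 37 deg C.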
Vif-APOBEC3F blk – blocks the Vif interaction with APOBEC3F; HeLa A3F-eYFP + Vif (tagged APOBEC3F with the HIV-1 protein that degrades it), YFP fluorescence increase; 390,000 compounds, 0.2% hits; AID 602313; Potency, µM (titrated, usually from 46.1 µM), for the others: at the highest dose activity, negative = active; further: potency means the concentration at half of the fitted maximal effect; % of control where 0% means no effect; nearly all actives have a fitted effect of over 65% in size
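HeLa cells stably expressing A3F-eYFP plus Vif, plated and incubated overnight at 37 deg C, then exposed to compounds overnight at 37 deg C. Blocked degradation read as raised yellow fluorescence (Ex 488/Em 500-530).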
PLK1 PBD inh – blocks phosphopeptide binding to human PLK1 polo-box domain. Potency, µM, inactives show max response, negative = inhibition, most hits filed as inhibitors. AID 720504. 360,000 compounds, 2.8% hits. P53350. Plk1 PBD binding of FITC phosphopeptide, fluorescence polarization; further: potency means the concentration at half of the fitted maximal effect; series mostly up to about 57 µM; on the % scale 0 is the no-effect control and ±100 the full control effect; nearly all actives have a fitted effect of over 65% in size
Target sequence (P53350 whole entry, looked up, the tested form may be a part): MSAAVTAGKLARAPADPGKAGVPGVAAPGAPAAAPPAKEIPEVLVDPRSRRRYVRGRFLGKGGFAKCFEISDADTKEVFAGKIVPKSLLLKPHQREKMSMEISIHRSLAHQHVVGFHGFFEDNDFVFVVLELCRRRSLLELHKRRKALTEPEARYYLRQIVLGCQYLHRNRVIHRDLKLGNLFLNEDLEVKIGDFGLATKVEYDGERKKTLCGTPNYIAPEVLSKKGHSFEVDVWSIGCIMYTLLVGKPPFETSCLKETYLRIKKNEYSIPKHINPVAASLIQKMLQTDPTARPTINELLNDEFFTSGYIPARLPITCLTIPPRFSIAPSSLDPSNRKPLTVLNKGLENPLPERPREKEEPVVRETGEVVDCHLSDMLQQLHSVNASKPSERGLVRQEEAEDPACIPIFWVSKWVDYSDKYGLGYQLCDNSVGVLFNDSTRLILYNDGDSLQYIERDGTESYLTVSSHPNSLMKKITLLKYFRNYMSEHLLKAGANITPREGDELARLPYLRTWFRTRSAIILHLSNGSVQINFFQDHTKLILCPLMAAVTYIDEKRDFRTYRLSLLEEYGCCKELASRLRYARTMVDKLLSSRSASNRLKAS
Vif-APOBEC3G blk – Vif-A3G binding inhibition. HeLa A3G-eYFP + Vif (tagged APOBEC3G with the HIV-1 protein that degrades it), YFP fluorescence, overnight. Potency, µM (top dose mostly 46.1 µM), for inactives: top-dose activity, negative = active, actives largely listed as inhibitors. 410,000 compounds, 0.076% hits. AID 602310; further: potency means the concentration at half of the fitted maximal effect; on the % scale 0 is the no-effect control and ±100 the full control effect; nearly all actives have a fitted effect of over 60% in size
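HeLa cells stably expressing Vif and C-terminally eYFP-tagged A3G, seeded overnight at 37 deg C, then exposed to compound by pintool overnight at 37 deg C. Rise in yellow fluorescence (Ex 488/Em 500-530, Acumen) marks blocked Vif-driven A3G degradation.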
VDR inh – blocks the human vitamin D receptor. Potency, µM, for inactives: max response, negative = inhibition, actives largely listed as inhibitors. 400,000 compounds, 0.93% hits. VDR-SRC2-3 peptide fluorescence polarization, 2 h. AID 504847. P11473; further: potency means the concentration at half of the fitted maximal effect; on the % scale 0 is the no-effect control and ±100 the full control effect
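Measured by FP: displacement of SRC2-3 coactivator peptide from VDR by library compounds, following a two-hour ambient incubation.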
Starred values were filed as active, the others as inactive; ? = inconclusive; / = not tested or not shown; ! = repeats disagree. Compounds with a hit are over-represented: about 3.1% of the library has one in this group of screens. Unless noted, the call rests on the fitted dose curve; in most records, active means well fitted curve in the direction sought with a large enough effect; inconclusive means small, poorly fitted or top-dose-only effect, or another doubt; inactive means no such curve, though single readings can be large; an effect the other way counts as inactive or inconclusive.

SMILES	TSHR antagonist	Vif-APOBEC3F blk	PLK1 PBD inh	Vif-APOBEC3G blk	VDR inh
O=C(CNS(=O)(=O)c1ccccc1)N/N=C\c1ccc(Cl)cc1	18	3%	24µM*	-5%	-18%
O=C(COc1ncnc2ccccc12)N1CCN(S(=O)(=O)c2ccc(Cl)cc2)CC1	-4	-1%	30µM*	0%	-10%
CCCCN1CCc2c([nH]c3c(C)cccc23)C1=O	0	-4%	3.4µM*	0%	14µM*
O=C(CCCc1ccccc1)Nc1ccc(Br)cc1F	-47	0%	6.7µM*	-4%	22µM*
COc1ccc(S(=O)(=O)c2c(Nc3ccc(C)cc3)sc(C(=O)c3ccc4c(c3)OCO4)c2N)cc1	/	-3%	/	0%	0%
Oc1ccc(/C=N/Nc2ccnc3cc(Cl)ccc23)c(O)c1O	-5	-12%	2.1µM*	-3%	-10%
CCOc1c(Br)cc(/C=C2/SC(=O)N(CC(=O)N3CCCC3)C2=O)cc1OC	-9	-4%	-12%	0%	1%
O=[N+]([O-])c1cccnc1S(=O)(=O)c1ccccc1	12	6%	-23%	-18%	?
O=C(CCC(=O)Nc1ccccc1)NNS(=O)(=O)c1ccc(Cl)cc1	-6	2%	19µM*	-6%	-16%
O=C(Cc1ccc2ccccc2c1)Nc1ccccc1Br	-4	-17%	-4%	-3%	-4%
CC[C@@H](C)[C@H](NS(=O)(=O)c1cccc2ccccc12)C(=O)N[C@H](C=O)Cc1c[nH]c2ccccc12	/	/	/	/	32µM*
COc1cc([N+](=O)[O-])ccc1N=Nc1c(N)[nH]n(-c2ccccc2)c1=O	-4	-1%	30µM*	0%	-19%
COc1ccccc1C(=O)Nc1cccc(C(=O)OCc2cc(=O)n3c4c(sc3n2)CCCC4)c1	/	1%	/	10%	-1%
CCOc1cccc(/C=N/NS(=O)(=O)c2ccc(C)c([N+](=O)[O-])c2)c1O	-3	8%	30µM*	1%	15%
O=[N+]([O-])c1ccc(N/N=C/c2cccc(O)c2)cc1	-12	-3%	3%	-23%	-4%
CCOC(=O)C(C)Sc1nc2c(c(=O)[nH]c(=O)n2C)n1C/C=C(/C)Cl (stereo not drawn)	-4	4%	12µM*	-3%	?
CC1(C)CC(=O)C2=C(C1)Nc1ccccc1N(C(=O)C1CC1)C2c1ccco1 (stereo not drawn)	12	-10%	9.5µM*	2%	-23%
COc1ccc(NC(=O)CCS(=O)(=O)c2ccc3c(c2)NC(=O)C(C)S3)cc1OC (stereo not drawn)	-11	-6%	6.7µM*	3%	?
CCOC(=O)c1c(NC(=O)/C=C/C(=O)O)sc(C)c1-c1ccc(F)cc1	-48	-2%	-14%	-7%	22µM*
CCOC(=O)c1c(N)sc(C(=O)OC)c1C	13	-3%	30µM*	1%	-27%
Cc1nc(-c2ccc(Cl)cc2)oc1COC(C)(C)C(=O)O	/	/	/	/	15%
COc1ccc(C#Cc2c[nH]c(=O)c3cncnc23)cc1OC	/	/	/	/	-21%
O=C(CCc1nnc2ccc(N3CCC4(CC3)OCCO4)nn12)Nc1ccc(F)cc1	17	-4%	13µM*	3%	?
CCOC(=O)c1c(NC(=O)c2cc(C)on2)sc(C)c1C	/	0%	/	2%	79µM*
C=CCN1C(=O)C(CC(C)C)NC1=S (stereo not drawn)	/	/	/	/	2%
SMILES	TSHR antagonist	Vif-APOBEC3F blk	PLK1 PBD inh	Vif-APOBEC3G blk	VDR inh
CC(=O)NCCCc1ccc(C(=O)COC(=O)CNC(=O)c2ccc3ccccc3c2)cc1	/	/	/	6%	-12%
COc1cc(OC)c2c(=O)c(O)c(-c3ccc(OC)c(OC)c3)oc2c1	/	/	/	/	3%
CCCN(CC(=O)Nc1ccccc1C)C(=O)c1ccc2ccccc2n1	24	-2%	0%	0%	10%
COCCn1c(=O)c(C)nc2cnc(N3CCN(C)CC3)nc21	/	/	/	/	9%
CCOC(=O)C1CCN(Cc2nc3ccccc3c(=O)n2-c2ccc(OCC)cc2)CC1	3	-3%	-2%	0%	2%
COC(=O)N1[C@H]2CC[C@@]3(C)CC(=O)C[C@]1(C)C3c1ccccc12	/	/	/	/	1%
COc1ccc(-n2nc3ccc(N)cc3n2)cc1	/	0%	3%	-4%	/
COc1cc(OC)cc(C(=O)NCC2CCCO2)c1 (stereo not drawn)	-2	8%	0%	2%	-13%
COc1cccc(C2Nc3ccc4ccccc4c3C3=C2C(=O)CCC3)c1O (stereo not drawn)	-6	11µM*	5%	?	-2%
N#C/C(=C\c1cccc([N+](=O)[O-])c1)C(=O)NCc1ccc(Cl)cc1	-9	7%	?	-27%	40µM*
Cc1ccc(S(=O)(=O)C(C#N)c2nc3ccccc3nc2N2CC(C)OC(C)C2)cc1C (stereo not drawn)	-15	6%	38µM*	?	1%
CC(=O)Nc1ccccc1NC(=O)C/C(C)=N/NC(=O)c1ccccn1	15	-2%	27µM*	1%	-24%
O=C(COc1ccc(Cl)cc1)NCc1ccc(F)cc1	6	-6%	27µM*	-1%	-23%
Nc1c(S(=O)(=O)O)cc(NC(=O)c2ccccc2)c2c1C(=O)c1ccccc1C2=O	-24	2%	21µM*	1%	?
c1ccc(-c2cc3nc(NCc4cccs4)ccn3n2)cc1	/	/	-2%	-24%	/
COc1ccc(/C=C/c2nnc(NC(=O)COc3ccc(Cl)cc3)s2)cc1	/	/	/	-1%	-9%
COc1ccccc1NC(=O)O/N=C(\N)c1ccccc1	-24	-6%	11µM*	2%	?
CCC(=O)N1c2ccc(S(=O)(=O)CCC(=O)N3CCN(c4cc(C)ccc4C)CC3)cc2CC1C (stereo not drawn)	/	-4%	/	2%	-11%
COc1ccc(CNc2nc(Cl)nc3nc[nH]c23)cc1	/	/	/	-4%	-4%
COC(=O)c1ccc2c(=O)n(CCCCCC(=O)N3CCN(c4cc(C)ccc4C)CC3)c(=O)[nH]c2c1	/	-7%	/	-5%	14%
CC(C)(C)CC(C)(C)SSc1n[nH]c(=S)s1	/	?	27µM*	2%	?
CCOC(=O)c1c(NC(=O)COc2ccccc2Br)sc2c1CCCCC2	/	8%	/	1%	89µM*
Cc1ccc(S(=O)(=O)C(C#N)c2nc3ccccc3nc2N2CCCC2)cc1 (stereo not drawn)	18	22µM*	34µM*	?	?
COc1ccc(C(=O)Nc2sc3c(c2C(N)=O)CCCC3)cc1OC	/	/	/	/	1%
COc1ccc(CNC(=O)C2CCN(c3nnc(-n4cccc4CNc4ccc(C)cc4)s3)CC2)c(OC)c1	/	/	/	/	-1%
O=c1c(-c2ccc(O)cc2)coc2cc(O[C@@H]3O[C@H](CO)[C@@H](O)[C@H](O)[C@H]3O)cc(O)c12	/	/	/	/	0%
CC(C)(C)c1nc2cc(Cl)c([N+](=O)[O-])cc2o1	-12	8%	27µM*	1%	79µM*

Compound activity: PubChem, National Center for Advancing Translational Sciences (NCATS)
